# Most compounds without a hit are left out; they make up all but 1.3% or so of the library.
# TRPV1 agonist – activates the human vanilloid receptor TRPV1; Q8NER1; TRPV1-expressing cells, Fluo-8 calcium influx, agonist mode; activation, % at 8.33 µM; actives 0.19% (n = 320,000); AID 540275; in the data active means activation above about 80%; inconclusive means between about 30% and that limit; further: 0% is about no effect
#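 Fluo-8 calcium influx in TRPV1-expressing cells, kinetic read (ex 480/em 520 nm). Compound added and read 3 min for agonist activity, followed by capsaicin at EC20 final and 2 min further read for enhancement.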
# TRPV1 PAM – enhances activation of the human vanilloid receptor TRPV1. Q8NER1. TRPV1-expressing cells, Fluo-8 calcium influx, capsaicin EC20 potentiation. potentiation, % at 8.33 µM. actives 0.02% (n = 320,000); in the data active means potentiation above about 80%; inconclusive means between about 30% and that limit; further: 0% is about no effect
#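 Cells expressing TRPV1 were dye-loaded with Fluo-8 and read kinetically: 10 s baseline, 3 min after compound (agonist portion), then 2 min after EC20 capsaicin (allosteric enhancer portion). Calcium-bound dye fluorescence at 480/520 nm.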
# hERG WT inh – KCNH2 (human, wildtype) channel inhibition | Q12809 | U2OS, BacMam KCNH2, thallium flux FluxOr; stronger effect = lower value | activity change, % at 1.84 µM | actives 0.37% (n = 340,000) | AID 720551;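 active means maximum activity change below -70%; inconclusive means maximum activity change between -70% and -50%; inactive means maximum activity change above -50%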; further: on the % scale 0 is the no-effect control and ±100 the full control effect
#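 U2OS cells were transduced with wild-type KCNH2 virus (2.03 x 10^8 / mL) for 4 h at room temperature, then cultured overnight at 37 C. Thallium flux was read with FluxOr dye. Rate constants were normalized to DMSO controls.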
# KCNH2 3.1 inh – KCNH2 3.1 (human) potassium channel inhibition | U2OS KCNH2 3.1, thallium flux FluxOr; stronger effect = lower value | activity change, % (tested at about 1.8 µM) | actives 0.95% (n = 340,000);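 active means maximum activity change below -70%; inconclusive means maximum activity change from -70% to -50%; inactive means maximum activity change above -50%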;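 further: thallium influx rate constant from kinetic fluorescence after stimulation buffer; on the % scale 0 is the no-effect control and ±100 the full control effect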
#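 Thallium flux read-out: FluxOr dye with Red40 quencher in HBSS/HEPES, 45 min at RT. Rate constants from kinetic reads were normalized to positive and negative DMSO controls. Cells: U2OS virally expressing the 3.1 isoform.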
# Starred values were filed as active, the others as inactive; ? = inconclusive; / = no result shown; ! = not active in a repeat.
SMILES,TRPV1 agonist,TRPV1 PAM,hERG WT inh,KCNH2 3.1 inh
Cc1nn(-c2nc3ccccc3[nH]2)c(N)c1-c1ccc(Cl)cc1,4.4,5.0,-5.6,-83.5*
CCOc1ccc(-n2c(SCC(=O)Nc3cc(C)on3)nc3c(c2=O)SCC3)cc1,1.8,12.5,-2.6,-2.1
CC(C)CNC(=O)CCCc1c[nH]c2ccccc12,-0.8,-16.4,-70.4*,-11.5
COc1ccc(C(=O)NC2CC2)cc1OC1CCN(Cc2ccccc2)CC1,3.7,-7.7,-22.7,/
COc1ccc(C[C@H]2CN3C(=NC[C@H]3C)N2CCNC(=O)c2ccc(C)c(Br)c2)cc1,-1.5,5.7,-35.3,-75.8*
COc1ccc(C(=O)N2CCC(C(=O)c3ccc(F)cc3)CC2)cc1,18.6,3.5,27.0,-39.0
COc1ccc(-c2c(-c3cc(OC)cc(OC)c3)n(C)c3ccc(-c4ccc(S(N)(=O)=O)cc4)cc23)cc1,1.9,-3.3,14.6,-89.2*
Cc1ccc(-c2cc(C(=O)NN=C3CCCC3)c3ccccc3n2)cc1,-2.0,7.9,-197.4*,16.1
COc1ccc(-c2csc(N)n2)cc1F,3.6,-5.8,-123.5*,-10.1
Cc1ccc(-n2cc(CNCCN3CCOC3=O)c(-c3cccc(C)c3)n2)cc1,13.7,-17.4,15.6,-15.6
Cc1ccc(NS(=O)(=O)c2cccc(C(=O)NC3CCN(Cc4ccccc4)CC3)c2)c(C)c1,/,/,-2.1,-102.2*
Cc1ccc(-c2csc(NC(=O)CN3CCOCC3)n2)cc1C,94.9*,-14.1,3.0,-3.5
CN(C)C(=O)CSc1nc2ccccc2n1Cc1ccccc1,0.0,-2.5,6.8,18.0
Cc1cc(Cl)ccc1OCC(O)CNCCc1ccc(S(N)(=O)=O)cc1 (stereo unspecified),2.2,0.3,?,-98.5*
Cc1cc(/C=C\c2ccccc2)nc2ccccc12,12.9,1.7,-28.0,-188.7*
Cc1ccc(C)c(NC(=O)CCN2CCN(c3ccccc3F)CC2)c1,25.3,-14.8,2.3,-11.8
COc1cc(C(=O)NC(=S)Nc2ccc(Cl)cn2)cc(OC)c1OC,0.5,-40.5,1.6,2.3
CCCCn1c(SCC(=O)N2CCCc3ccccc32)nc2c1c(=O)n(C)c(=O)n2C,?,-0.1,-16.5,25.6
Nc1cc(OC(=O)c2cccs2)nn1S(=O)(=O)c1ccccc1,25.9,-2.0,-1.5,6.9
C/C(=N\NC(=O)c1cc(-c2cccnc2)nc2ccccc12)c1ccccc1O,-1.7,14.0,-5.3,-109.9*
O=C(CNc1cc(S(=O)(=O)N2CCOCC2)ccc1N1CCCC1)Nc1ccc(Cl)cc1F,/,/,4.7,-9.0
Cc1ccccc1-c1nc(SCc2cccnc2)c2c(=O)n(C)c(=O)n(C)c2n1,0.1,-5.6,-255.7*,-4.9
C=CCn1c(CCNC(=O)c2cccs2)nnc1SCC(=O)c1ccc(Cl)cc1,1.4,2.0,25.7,-97.6*
CCS(=O)(=O)N1Cc2ccccc2CC1C(=O)NCCc1c[nH]c2ccccc12 (stereo unspecified),-4.1,0.2,-6.4,-2.7
CC1(c2nnc(-c3ccc(Cl)cc3)o2)CC(c2ccc(Cl)cc2)=NO1 (stereo unspecified),14.5,-4.3,2.8,-161.9*
SMILES,TRPV1 agonist,TRPV1 PAM,hERG WT inh,KCNH2 3.1 inh
CCCOc1cccc(C(=O)NCCNC(=O)c2ccco2)c1,0.2,1.9,-5.3,-15.7
COc1ccc(C(=O)NCCS(=O)(=O)N2CCc3ccccc3C2)cc1,5.2,?,-11.2,1.6
O=C(c1ccc([N+](=O)[O-])cc1)N1CCN(C(=O)c2cccnc2)CC1,-1.1,7.0,6.1,0.2
CSc1ccc(OC2CCN(Cc3ccccc3)CC2)cc1,2.6,13.3,?,-89.2*
O=C(N/N=C\c1ccc(CN(Cc2ccc(Cl)cc2)S(=O)(=O)c2ccccc2)o1)C(=O)Nc1ccc(F)cc1,-0.4,-3.3,-48.0,-75.5*
O=C(CNC(=O)c1ccccc1)OCN1C(=O)c2ccccc2C1=O,/,/,-12.1,13.7
Cc1[nH]c2ccccc2c1/C=N/NC(=O)c1ccccc1,0.6,-1.3,-6.7,0.4
C=CCN(c1ccccc1)S(=O)(=O)c1cccc(C(=O)Nc2cc(C)ccn2)c1,?,-17.6,27.5,-3.2
